This note sets out measurements from PubChem BioAssay (EPA / NIEHS).

Each structure is given as a SMILES string. Activity calls are given as the source filed them. The calls were made as follows: active = hit-call score of the fitted dose curve at least 0.9, where 1 is the maximum; inactive = score below 0.9.

The nature of assay [1]: ATG_CMV_CIS: Attagene CIS-FACTORIAL HepG2 Assay for human CMV (Internal Marker) (AID 2282928).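 Also: endpoint acts as a background internal control marker rather than a target.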 The settings on record: HepG2 CMV promoter reporter, transcription factor profiling; actives raise or lower the signal. The essentials: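 24 h chemical treatment, HepG2 with transient multi-reporter transfection; RNA → oligo(dT) RT → PCR → 6-FAM extension → HpaI digest → CE fluorescence. Bidirectional fit, DMSO negative control.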

Assay [2] is described as follows: ATG_ISRE_CIS: Attagene CIS-FACTORIAL HepG2 Assay for human Interferon Regulatory Factor 1 (IRF1) binding to an Interferon-Stimulated Response Element (ISRE) (AID 2282948). The settings on record: HepG2 ISRE cis-reporter (Attagene), mRNA transcription readout; actives raise or lower the signal. The method, boiled down: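 Multiplexed mRNA reporter readout in human liver HepG2 cells: cis-element-driven reporters transfected, compound added for 24 h, transcripts amplified, fluorescently labelled and sized by capillary electrophoresis; curve fitting bidirectional against DMSO.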

The nature of assay [3]: ATG_M_32_CIS: Attagene CIS-FACTORIAL HepG2 Assay for M32 Transcription Factor (Internal Marker) (AID 2282949).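 Also: background control marker of the multiplexed CIS panel rather than a real target.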 The settings on record: HepG2 Attagene cis-factorial M32 reporter, mRNA; actives raise or lower the signal. The essentials: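 HepG2 human liver cells transiently transfected with cis-promoter-driven multiple reporter transcription units, dosed 24 h. Reporter mRNA quantified by RT-PCR, FAM-labelled primer extension, HpaI digest and capillary electrophoresis; bidirectional fit versus DMSO baseline.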

Assay [4] addresses Hepatocyte nuclear factor 6 (Homo sapiens) (UniProt Q9UBC0). Kind of assay: ATG_HNF6_CIS: Attagene CIS-FACTORIAL HepG2 Assay for human Hepatocyte Nuclear Factor 6 (HNF6) (AID 2282952). The settings on record: HepG2 Attagene cis-factorial HNF6 reporter transcription; actives raise or lower the signal. The method, boiled down: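 Activity values derive from bidirectional fitting against DMSO of reporter mRNA levels, measured by capillary electrophoresis of labelled RT-PCR products from HepG2 cells exposed 24 h.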

Assay [5] deals with Heat shock factor protein 1 (Homo sapiens) (UniProt Q00613). Put plainly: ATG_HSE_CIS: Attagene CIS-FACTORIAL HepG2 Assay for human Heat Shock Transcription Factor 1 (HSE) (AID 2282953). The settings on record: HepG2 HSE cis-reporter, Attagene RNA transcription; actives raise or lower the signal. The method, boiled down:
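After a 24 h incubation with test chemical, transfected HepG2 cells were harvested for RNA; reporter transcripts were measured by RT-PCR and capillary electrophoresis. Values reflect gain or loss of signal relative to DMSO.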

Assay [6] can be described thus: ATG_RORE_CIS: Attagene CIS-FACTORIAL HepG2 Assay for human RAR-related Orphan Receptor Element (RORE) (AID 2282959). To be noted: HepG2 Attagene cis-factorial RORE reporter, mRNA; actives raise or lower the signal. The essentials: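 Cells were HepG2 carrying transfected cis-regulated reporter constructs, dosed for 24 hours. Total RNA was reverse-transcribed and reporter cDNA amplified, fluorescently labeled and sized by capillary electrophoresis. Activity was fitted bidirectionally relative to DMSO.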

The target in assay [7] is Signal transducer and activator of transcription 3 (Homo sapiens) (UniProt P40763). Kind of assay: ATG_STAT3_CIS: Attagene CIS-FACTORIAL HepG2 Assay for human Signal Transducer and Activator of Transcription 3 (STAT3) (AID 2282963). The settings on record: HepG2, Attagene cis-factorial STAT3 reporter transcription; actives raise or lower the signal. The essentials: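 HepG2, MRTU-transfected, 24 h dosing. RNA → RT → PCR → FAM label → HpaI → CE. Bidirectional fit vs DMSO.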
Signal transducer and activator of transcription 3 (Homo sapiens), sequence (P40763 whole entry, looked up): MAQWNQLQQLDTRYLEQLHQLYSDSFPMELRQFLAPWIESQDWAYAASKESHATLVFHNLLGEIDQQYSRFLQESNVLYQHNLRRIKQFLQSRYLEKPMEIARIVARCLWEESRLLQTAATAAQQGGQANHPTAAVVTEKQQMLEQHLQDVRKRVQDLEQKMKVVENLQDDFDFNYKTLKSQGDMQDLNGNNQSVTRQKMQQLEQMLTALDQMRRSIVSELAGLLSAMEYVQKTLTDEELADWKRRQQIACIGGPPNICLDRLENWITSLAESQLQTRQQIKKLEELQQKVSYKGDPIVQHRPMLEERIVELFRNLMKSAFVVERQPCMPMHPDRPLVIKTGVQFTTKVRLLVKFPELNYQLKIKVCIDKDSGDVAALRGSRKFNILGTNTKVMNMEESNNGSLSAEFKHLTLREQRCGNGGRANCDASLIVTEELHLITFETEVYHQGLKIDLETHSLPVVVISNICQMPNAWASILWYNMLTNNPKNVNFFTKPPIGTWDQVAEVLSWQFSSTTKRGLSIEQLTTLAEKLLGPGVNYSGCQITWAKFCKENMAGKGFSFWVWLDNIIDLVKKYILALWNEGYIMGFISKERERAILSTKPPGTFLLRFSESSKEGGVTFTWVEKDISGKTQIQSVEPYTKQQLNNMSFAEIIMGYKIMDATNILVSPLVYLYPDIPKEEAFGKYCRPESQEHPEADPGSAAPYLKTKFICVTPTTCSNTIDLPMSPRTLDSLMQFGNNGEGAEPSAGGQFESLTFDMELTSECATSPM

Assay [8] can be described thus: ATG_TA_CIS: Attagene CIS-FACTORIAL HepG2 Assay for human TA Basal Promoter (AID 2282964). The settings on record: HepG2 Attagene CIS-factorial TA basal promoter reporter; actives raise or lower the signal. The essentials:
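Multiplexed mRNA reporter assay, HepG2, 24 h. Reporter cDNA amplified, 6-FAM primer-extended, HpaI-cut, CE-sized; DMSO = negative control and baseline.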

The nature of assay [9]: ATG_TCF_b_cat_CIS: Attagene CIS-FACTORIAL HepG2 Assay for human T-Cell-Factor with beta-catenin (TCF/b-cat) (AID 2282965). To be noted: HepG2 TCF/beta-catenin cis-reporter transcription, actives raise or lower the signal. The method, boiled down: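 In this cis-format system, transfected HepG2 cells report endogenous transcription factor activity. Readout after 24 h exposure is reporter transcript abundance from RT-PCR and capillary electrophoresis, analysed for gain or loss of signal versus DMSO.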

Assay [10] can be described thus: ATG_TAL_CIS: Attagene CIS-FACTORIAL HepG2 Assay for human TAL Basal Promoter (AID 2282966).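 Also: background control endpoint measuring basal TAL promoter reporter mRNA not a specific factor.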 The settings on record: HepG2 Attagene cis-factorial TAL promoter reporter; actives raise or lower the signal. The essentials: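 Transiently transfected HepG2 (cis-regulated reporter units), 24 h treatment, mRNA read by fluorescent CE after RT-PCR; bidirectional fit, DMSO baseline.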

Assay [11] is described as follows: ATG_TGFb_CIS: Attagene CIS-FACTORIAL HepG2 Assay for human Transforming Growth Factor (TGF) (AID 2282967). To be noted: HepG2 Attagene CIS TGFb reporter, mRNA transcription; actives raise or lower the signal. The essentials: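 Transcript-level reporter readout: HepG2 transfectants, 24 h exposure, RNA to cDNA, reporter-specific PCR, fluorescent primer extension, capillary sizing against ROX standards. Gain- or loss-of-signal relative to DMSO.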

Assay [12] can be described thus: ATG_VDRE_CIS: Attagene CIS-FACTORIAL HepG2 Assay for human Vitamin D Receptor Element (VDRE) (AID 2282968). To be noted: HepG2 VDRE cis-reporter transcription, actives raise or lower the signal. The method, boiled down: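 Steps: transfect HepG2 with multiple reporter transcription units; dose chemicals 24 h; isolate RNA; RT-PCR; label with 6-FAM primer extension; HpaI digest; capillary electrophoresis. Curves fitted both directions against DMSO.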

In assay [13] the target is X-box-binding protein 1 (Homo sapiens) (UniProt P17861). Put plainly: ATG_Xbp1_CIS: Attagene CIS-FACTORIAL HepG2 Assay for human X-box Binding Protein 1 (XBP1) (AID 2282972). To be noted: HepG2 XBP1 cis-element reporter, Attagene multiplex; actives raise or lower the signal. The method, boiled down:
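Multiplexed cis-reporter readout in transfected HepG2 liver cells. Exposure lasted 24 hours. Activity in either direction was fitted against DMSO as negative control and baseline.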

Assay [14] deals with Transcriptional activator Myb (Homo sapiens) (UniProt P10242). Put plainly: ATG_Myb_CIS: Attagene CIS-FACTORIAL HepG2 Assay for human Myeloblastosis (Myb) Proto-Oncogene Transcription Factor (AID 2282986). To be noted: HepG2 Attagene CIS-FACTORIAL Myb reporter transcription; actives raise or lower the signal. The essentials: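 Steps: transfect HepG2 with cis-regulated reporter units; dose with chemical for 24 h; isolate RNA, reverse-transcribe, PCR-amplify and FAM-label reporter sequences; digest with HpaI; resolve by capillary electrophoresis. Activity fitted in both directions relative to DMSO.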
Transcriptional activator Myb (Homo sapiens), sequence (P10242 whole entry, looked up): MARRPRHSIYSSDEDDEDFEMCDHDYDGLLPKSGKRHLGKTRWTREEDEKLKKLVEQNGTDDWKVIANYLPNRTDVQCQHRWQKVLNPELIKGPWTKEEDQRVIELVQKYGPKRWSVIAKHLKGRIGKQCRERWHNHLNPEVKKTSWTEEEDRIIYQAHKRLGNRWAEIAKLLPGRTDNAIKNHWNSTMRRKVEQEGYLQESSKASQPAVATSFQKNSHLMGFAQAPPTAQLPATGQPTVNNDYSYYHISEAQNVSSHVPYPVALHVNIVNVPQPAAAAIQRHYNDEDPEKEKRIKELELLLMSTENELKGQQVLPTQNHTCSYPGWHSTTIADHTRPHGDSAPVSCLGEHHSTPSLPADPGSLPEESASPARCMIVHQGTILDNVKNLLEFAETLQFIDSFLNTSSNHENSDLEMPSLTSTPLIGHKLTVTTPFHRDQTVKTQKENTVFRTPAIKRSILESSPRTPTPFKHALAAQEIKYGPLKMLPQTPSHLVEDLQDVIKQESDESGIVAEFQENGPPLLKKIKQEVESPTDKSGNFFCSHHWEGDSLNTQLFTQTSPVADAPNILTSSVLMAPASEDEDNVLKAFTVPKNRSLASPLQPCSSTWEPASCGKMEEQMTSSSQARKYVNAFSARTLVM

Assay [15] has as its target Nuclear respiratory factor 1 (Homo sapiens) (UniProt Q16656). Kind of assay: ATG_NRF1_CIS: Attagene CIS-FACTORIAL HepG2 Assay for human Nuclear Respiratory Factor 1 (NRF1) Orphan Gene (AID 2282987). The settings on record: HepG2 NRF1 cis-element reporter, Attagene multiplex; actives raise or lower the signal. The method, boiled down: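 Fluorescence intensity of labelled reporter cDNA fragments, resolved by capillary electrophoresis, served as readout for NRF1 cis-element activity. Transiently transfected HepG2 cells were dosed for 24 hours; activity in either direction was fitted against DMSO negative control.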

Assay [16] deals with Myc proto-oncogene protein (Homo sapiens) (UniProt P01106). Put plainly: ATG_Myc_CIS: Attagene CIS-FACTORIAL HepG2 Assay for human Myelocytomatosis (Myc) Proto-Oncogene Transcription Factor (AID 2282990). The settings on record: HepG2, Attagene cis-reporter transcription factor activity; actives raise or lower the signal. The method, boiled down: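 DMSO-normalised, bidirectionally fitted reporter mRNA signal. HepG2 cells transfected with cis reporter constructs, treated 24 h; transcripts detected by RT-PCR, 6-FAM primer extension and CE.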
Myc proto-oncogene protein (Homo sapiens), sequence (P01106 whole entry, looked up): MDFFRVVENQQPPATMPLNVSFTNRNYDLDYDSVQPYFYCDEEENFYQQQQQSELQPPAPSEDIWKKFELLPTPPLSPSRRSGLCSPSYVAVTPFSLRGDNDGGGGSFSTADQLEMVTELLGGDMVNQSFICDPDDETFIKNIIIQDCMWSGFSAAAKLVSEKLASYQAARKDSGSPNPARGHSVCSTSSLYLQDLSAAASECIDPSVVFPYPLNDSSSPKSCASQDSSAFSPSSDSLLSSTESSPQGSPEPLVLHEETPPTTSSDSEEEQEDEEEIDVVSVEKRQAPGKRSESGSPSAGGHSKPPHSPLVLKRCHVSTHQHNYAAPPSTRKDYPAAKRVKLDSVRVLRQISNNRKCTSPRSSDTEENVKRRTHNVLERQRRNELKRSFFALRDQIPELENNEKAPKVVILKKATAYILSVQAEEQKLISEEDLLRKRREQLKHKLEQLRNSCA

The nature of assay [17]: ATG_NF_kB_CIS: Attagene CIS-FACTORIAL HepG2 Assay for human Nuclear Factor Kappa B (NF-kB) (AID 2282991). The settings on record: HepG2 Attagene cis-factorial NF-kB reporter mRNA; actives raise or lower the signal. The essentials: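 Endogenous transcription factor activity in HepG2 was captured via cis-regulated reporter constructs; after 24 h dosing, reporter mRNA was reverse-transcribed, amplified, fluorescently labelled and sized by capillary electrophoresis, with activity fitted bidirectionally relative to DMSO.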

Assay [18] can be described thus: ATG_NRF2_ARE_CIS: Attagene CIS-FACTORIAL HepG2 Assay for human Nuclear Factor Erythroid 2 Related Factor 2 (NFR2) response to Antioxidant Response Elements (ARE) (AID 2282992). The settings on record: HepG2 Attagene ARE/NRF2 reporter, transcription factor activity; actives raise or lower the signal. The essentials: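 Endogenous transcription factor activity in human liver HepG2 cells is tracked via a cis-element-driven reporter within a multiplexed set. mRNA induction is read by RT-PCR and capillary electrophoresis after 24 h, with DMSO as baseline.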

Assay [19] in a line: ATG_Oct_MLP_CIS: Attagene CIS-FACTORIAL HepG2 Assay for human Octamer-Binding Transcription Factor (Oct) (AID 2282993). To be noted: HepG2 Attagene cis-factorial Oct reporter, mRNA; actives raise or lower the signal. The method, boiled down:
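Cells of the HepG2 line express promoter-controlled reporter sequences whose mRNA levels, after 24 h treatment, are measured by RT-PCR and capillary electrophoresis. Increases and decreases are scored relative to DMSO.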

Assay [20] has as its target Cellular tumor antigen p53 (Homo sapiens) (UniProt P04637). Put plainly: ATG_p53_CIS: Attagene CIS-FACTORIAL HepG2 Assay for human p53 Transcription Factor (AID 2282994). To be noted: HepG2 p53 cis-element reporter, Attagene mRNA; actives raise or lower the signal. The method, boiled down:
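Steps: transfect HepG2 with multiplexed cis reporter constructs; dose chemicals 24 h; extract RNA, reverse-transcribe, PCR-amplify reporter sequences; FAM-label, HpaI-digest, resolve fragments by CE. Activity fitted both directions relative to DMSO.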

Hepatocyte nuclear factor 6 (Homo sapiens), sequence (Q9UBC0 whole entry, looked up): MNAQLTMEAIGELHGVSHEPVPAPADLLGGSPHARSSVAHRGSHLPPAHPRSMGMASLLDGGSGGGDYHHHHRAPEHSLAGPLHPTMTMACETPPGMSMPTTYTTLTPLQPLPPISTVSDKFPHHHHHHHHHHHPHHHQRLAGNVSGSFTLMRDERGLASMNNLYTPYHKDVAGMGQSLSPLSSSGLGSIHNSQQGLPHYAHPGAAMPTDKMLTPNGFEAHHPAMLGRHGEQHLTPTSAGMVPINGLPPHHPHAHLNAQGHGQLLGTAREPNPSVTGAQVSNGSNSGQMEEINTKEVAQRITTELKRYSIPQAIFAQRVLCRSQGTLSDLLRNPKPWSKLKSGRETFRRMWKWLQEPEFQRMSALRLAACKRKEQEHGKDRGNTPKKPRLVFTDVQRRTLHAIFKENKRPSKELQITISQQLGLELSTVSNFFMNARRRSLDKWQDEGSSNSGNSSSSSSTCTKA
Nuclear respiratory factor 1 (Homo sapiens), sequence (Q16656 whole entry, looked up, the tested form may be a part): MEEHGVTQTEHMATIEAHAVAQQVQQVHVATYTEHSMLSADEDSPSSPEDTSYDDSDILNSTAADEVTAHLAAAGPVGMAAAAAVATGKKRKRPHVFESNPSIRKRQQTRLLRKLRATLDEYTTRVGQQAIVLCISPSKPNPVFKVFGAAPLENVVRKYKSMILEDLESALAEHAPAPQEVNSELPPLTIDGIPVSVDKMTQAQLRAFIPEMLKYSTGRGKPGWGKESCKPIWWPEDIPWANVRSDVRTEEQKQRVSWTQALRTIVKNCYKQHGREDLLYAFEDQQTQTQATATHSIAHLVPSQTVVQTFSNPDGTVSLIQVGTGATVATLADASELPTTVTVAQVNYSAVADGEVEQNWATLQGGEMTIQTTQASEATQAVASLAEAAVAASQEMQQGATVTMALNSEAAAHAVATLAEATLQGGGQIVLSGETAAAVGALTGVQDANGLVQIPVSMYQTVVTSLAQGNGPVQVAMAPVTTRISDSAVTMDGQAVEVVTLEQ
Heat shock factor protein 1 (Homo sapiens), sequence (Q00613 whole entry, looked up): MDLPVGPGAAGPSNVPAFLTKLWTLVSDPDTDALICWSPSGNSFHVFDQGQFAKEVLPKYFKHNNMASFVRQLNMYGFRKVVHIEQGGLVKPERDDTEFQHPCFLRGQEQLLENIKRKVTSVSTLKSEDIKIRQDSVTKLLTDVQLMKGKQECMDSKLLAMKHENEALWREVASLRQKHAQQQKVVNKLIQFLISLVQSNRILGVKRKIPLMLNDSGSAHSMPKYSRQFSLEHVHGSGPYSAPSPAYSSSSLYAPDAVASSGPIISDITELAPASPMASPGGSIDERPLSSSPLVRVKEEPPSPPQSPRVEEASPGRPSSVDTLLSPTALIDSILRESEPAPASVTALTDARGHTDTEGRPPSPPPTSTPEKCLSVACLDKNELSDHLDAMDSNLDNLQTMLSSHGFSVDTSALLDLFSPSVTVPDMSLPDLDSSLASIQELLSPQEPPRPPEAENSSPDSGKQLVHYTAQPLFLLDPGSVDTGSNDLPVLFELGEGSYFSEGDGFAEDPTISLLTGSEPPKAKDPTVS
X-box-binding protein 1 (Homo sapiens), sequence (P17861 whole entry, looked up): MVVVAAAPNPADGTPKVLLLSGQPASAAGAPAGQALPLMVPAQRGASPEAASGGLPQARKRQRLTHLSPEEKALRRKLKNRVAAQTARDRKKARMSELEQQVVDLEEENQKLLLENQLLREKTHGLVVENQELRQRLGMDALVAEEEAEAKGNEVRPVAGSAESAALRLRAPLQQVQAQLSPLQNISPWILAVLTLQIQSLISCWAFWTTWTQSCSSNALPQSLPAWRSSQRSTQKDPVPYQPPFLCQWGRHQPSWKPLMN
Cellular tumor antigen p53 (Homo sapiens), sequence (P04637 whole entry, looked up, the tested form may be a part): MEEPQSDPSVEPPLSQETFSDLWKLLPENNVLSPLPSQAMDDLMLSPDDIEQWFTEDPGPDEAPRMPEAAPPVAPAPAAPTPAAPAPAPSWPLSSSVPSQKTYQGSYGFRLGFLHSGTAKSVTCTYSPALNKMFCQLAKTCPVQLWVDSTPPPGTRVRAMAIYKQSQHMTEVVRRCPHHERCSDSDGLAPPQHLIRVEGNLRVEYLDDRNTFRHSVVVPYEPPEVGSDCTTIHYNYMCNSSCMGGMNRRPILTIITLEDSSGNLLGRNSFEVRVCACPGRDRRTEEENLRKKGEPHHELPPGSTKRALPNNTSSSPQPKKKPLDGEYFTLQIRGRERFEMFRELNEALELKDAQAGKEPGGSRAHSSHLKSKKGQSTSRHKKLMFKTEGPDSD

With `O=[N+]([O-])C=Cc1ccccc1`, the result in assay [1], in assay [3], in [4], in assay [6], in [8] and in assay [10] was inactive. For the same molecule, the outcome in assay [11], in assay [16] and in assay [18] was inactive. Moreover, the AC50 in assay [2] is 27.6 µM (active); in assay [5], 11.4 µM (active); in [7], 33.4 µM (active); in [9], 18.9 µM (active); in assay [12], 10.7 µM (active); in assay [13], 20.3 µM (active). Besides, the AC50 in assay [14] is 22.9 µM (active); in assay [15], 38.5 µM (active); in assay [17], 34.7 µM (active); in assay [19], 18.5 µM (active); in [20], 20.2 µM (active).

On to `c1cc(OCC2CO2)ccc1Cc1ccc(OCC2CO2)cc1` (stereo not drawn), for which the AC50 in [1] was 49.6 µM (active); in assay [4] it was 45.8 µM (active); in assay [5], 62.6 µM (active); in assay [7] it was 54.8 µM (active); in assay [9], 35.2 µM (active); in assay [12], 8.36 µM (active). Besides, the AC50 in assay [13] was 19.8 µM (active); in [16], 22.9 µM (active); in assay [17] it was 54.7 µM (active); in [18] it was 8.95 µM (active); in assay [19], 25.3 µM (active); in [20], 55.3 µM (active). Besides, the call in assay [3], in assay [6], in [10], in assay [11], in assay [14] and in [15] was inactive.

Turning to `ClCC(Cl)Cl`, the result in [1], in assay [2], in assay [3], in assay [4], in assay [5] and in assay [6] was inactive. In addition, the call in [7], in [8], in assay [9], in assay [10], in [11] and in assay [12] was inactive. Besides, the result in [13], in [14], in [15], in [16], in assay [17] and in [18] was inactive. Moreover, the call in assay [19] and in assay [20] was inactive.

Broadly, the AC50 is the concentration at which the activity in the assay is half-maximal.
